The record followed here is PubChem BioAssay (NCI).

Molecules are shown by their SMILES. Compounds without any hit were thinned out: in the full panel of roughly 83,000, 20% have a hit.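 Single-dose data. Exposure time 48 hours. Values below 10 considered active.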 A number with no mark means an inactive call. The source made the active and inactive calls.

Test systems include T-47D breast; BT-549 breast; MDA-MB-435 melanoma; SW-620 colon; MCF7 breast; HCT-116 colon; HCC-2998 colon; KM12 colon.
Test in all cases: NCI-60 one-dose screen, 48 h (100 = growth as untreated, 0 = no growth, -100 = all killed)
Conditions in all cases: 10 µM unless noted

On to `COCCn1cc(-c2nc(-c3cc4cccnc4n3C)cs2)c2ccccc21`, for which the growth with T-47D breast is -36.7% (active); in the assay on BT-549 breast, 24.9%; with MDA-MB-435 melanoma it was 6.84% (active); in the assay with SW-620 colon, 28.9%; in the assay on MCF7 breast, 6.6% (active); in the assay with HCT-116 colon, 23.5%. The growth is 57.8% in the assay with HCC-2998 colon and 4.96% (active) in the assay with KM12 colon.

Regarding `O=c1cc(-c2ccccc2)nc(SCc2nc3cc(Cl)c(Cl)cc3[nH]2)[nH]1`, the growth with T-47D breast is 79%; in the assay with BT-549 breast, 108%; in the assay with MDA-MB-435 melanoma it was 105%; in the assay with SW-620 colon it was 104%; with MCF7 breast it was 92.5%; in the assay with HCT-116 colon, 97.3%. Also, the growth is 102% in the assay with HCC-2998 colon and 96% in the assay with KM12 colon.

Take `CS(=O)(=O)c1ccc(-c2nc3ccccc3n2CC(=O)N/N=C/c2ccccc2)cc1`: the growth was 82.4% in the assay on T-47D breast; 95.9% in the assay on BT-549 breast; 97.2% in the assay with MDA-MB-435 melanoma; 103% in the assay with SW-620 colon; 89.3% with MCF7 breast; 81% in the assay with HCT-116 colon. The figures for the growth in the assay on HCC-2998 colon and with KM12 colon were 98.9% and 107%, respectively.

`COC(=O)c1ccc2cc(OC)c(OC)cc2c1`: the growth in the assay on T-47D breast was 96.1%; in the assay on BT-549 breast, 90.5%; in the assay on MDA-MB-435 melanoma, 98.8%; in the assay with SW-620 colon it was 99%; with MCF7 breast it was 92.2%; with HCT-116 colon it was 95.6%. The growth in the assay with HCC-2998 colon was 98.8%; in the assay on KM12 colon, 108%.

Turning to `CN(C)CCCC1(c2ccc(F)cc2)OCc2cc(-c3csc4ccccc34)ccc21` (configuration not stated), the growth with T-47D breast is 26.4%; in the assay on BT-549 breast, 84.2%; with MDA-MB-435 melanoma it was -91.4% (active); with SW-620 colon it was -82.4% (active); in the assay with MCF7 breast it was -62.5% (active); in the assay on HCT-116 colon, -44.2% (active). Moreover, the growth was -82.9% (active) in the assay on HCC-2998 colon and -83.2% (active) in the assay with KM12 colon.

`Cc1nc2sc(C(=O)Nc3cccc(Cl)c3C)c(N)c2cc1C(=O)/C=C/c1ccccc1`: the growth in the assay on T-47D breast is 21.2%; with BT-549 breast, -35.7% (active); in the assay with MDA-MB-435 melanoma, -26.3% (active); with SW-620 colon it was -21.8% (active); in the assay with MCF7 breast, 3% (active); with HCT-116 colon, -35.6% (active). Further, the growth in the assay on HCC-2998 colon was -83.2% (active); in the assay with KM12 colon it was -16.7% (active).

For `CC(C)NS(=O)(=O)/N=C1\NC(=O)NC1=C(Cl)Cl`, the growth was 79.7% with T-47D breast; 104% in the assay on BT-549 breast; 94.3% in the assay on MDA-MB-435 melanoma; 103% in the assay on SW-620 colon; 82.7% in the assay with MCF7 breast; 102% in the assay with HCT-116 colon. The growth in the assay with HCC-2998 colon is 110%; with KM12 colon, 85.4%.

As for `COC(=O)c1sccc1-c1cc(O)c(C(=O)Nc2ccccc2)s1`, the growth in the assay on T-47D breast was 67.5%; with BT-549 breast, 116%; with MDA-MB-435 melanoma, 102%; in the assay with SW-620 colon, 109%; in the assay with MCF7 breast it was 82%; in the assay with HCT-116 colon, 94.6%. The growth is 109% in the assay with HCC-2998 colon and 87% with KM12 colon.

Regarding `CN(C)Cc1cc(C(C)(C)C)cc(Br)c1O`, the growth with T-47D breast is 99.6%; with BT-549 breast, 114%; with MDA-MB-435 melanoma it was 101%; in the assay on SW-620 colon, 87.7%; with MCF7 breast, 87.9%; in the assay with HCT-116 colon, 103%. In addition, the growth in the assay on HCC-2998 colon and in the assay with KM12 colon was 109% each time.

For the compound `COc1ccc2c(O)c(/C=C3\N=Nc4ncccc43)oc2c1C[C@@H]1CCNC[C@H]1F`, the growth in the assay with T-47D breast is 29.7%; in the assay with BT-549 breast it was -43.2% (active); in the assay with MDA-MB-435 melanoma, -9.87% (active); with SW-620 colon it was -6.3% (active); in the assay with MCF7 breast it was -14.5% (active); with HCT-116 colon, -59.6% (active). Further, the growth is -21.5% (active) in the assay on HCC-2998 colon and -48.7% (active) in the assay on KM12 colon.

On to `COC1C(O)CC(OC2CC(OC3CC(O[C@@H]4C(=O)c5c(cc6cc(OC7CC(OC8CC(O)C(O)C(C)O8)C(O)C(C)O7)c(C)c(O)c6c5O)CC4[C@H](OC)[C@@H](O)C(C)=O)OC(C)C3O)OC(C)C2O)OC1C` (some centres not stated), for which the growth with T-47D breast is 1.23% (active); in the assay with BT-549 breast, -1.59% (active); with MDA-MB-435 melanoma it was 5.77% (active); in the assay with SW-620 colon it was 14.9%; with MCF7 breast it was 4.58% (active); with HCT-116 colon, 4.98% (active). The growth in the assay with HCC-2998 colon is -50% (active); in the assay with KM12 colon, 14.7%.

Regarding `O=c1cc(CP(=O)(O)O)c2cc(O)c(-c3ccccc3)cc2o1`, the growth is 101% with T-47D breast; 108% in the assay on BT-549 breast; 99.2% in the assay on MDA-MB-435 melanoma; 98.3% in the assay on SW-620 colon; 96.9% in the assay with MCF7 breast; 108% with HCT-116 colon. Further, the growth in the assay on HCC-2998 colon was 102%; with KM12 colon, 105%.

On to `COc1cc(C=C2C(=O)NC(=S)NC2=O)cc(CN2CCCC2)c1O`, for which the growth in the assay with T-47D breast is 110%; in the assay on BT-549 breast, 114%; with MDA-MB-435 melanoma, 100%; in the assay with SW-620 colon it was 108%; in the assay with MCF7 breast it was 96.1%; in the assay with HCT-116 colon it was 113%. For the same compound, the growth in the assay with HCC-2998 colon and with KM12 colon was 110% throughout.

Turning to `O=C(c1ccc(Br)cc1)C(Br)C(c1ccc(Cl)cc1)C(c1ccccc1)[N+](=O)[O-]` (configuration not stated), the growth is 76.9% in the assay on T-47D breast; 105% in the assay with BT-549 breast; 95.9% in the assay on MDA-MB-435 melanoma; 96.4% in the assay on SW-620 colon; 84.5% in the assay on MCF7 breast; 76.2% in the assay on HCT-116 colon. The figures for the growth in the assay with HCC-2998 colon and in the assay with KM12 colon were 125% and 92.7%, respectively.
